# Screens as filed in PubChem BioAssay.
# PNC assembly inh – High Content Assay for Compounds that inhibit the Assembly of the Perinucleolar Compartment. PC3M PTB-GFP, PNC prevalence imaging, 16 h; active compounds read low. activity change (PNC), negative = inhibition, % at 10 µM. actives 3.1% (n = 140,000). AID 2417, 2010;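 active = readout at or below -70, meaning at least 70% loss of cells showing the perinucleolar compartment, a nuclear body marking cancer cells; inconclusive = readout between -30 and a set limit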
#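 Compounds are pinned in duplicate onto adhered PC3M cells stably expressing GFP-tagged PTB and incubated 16 h at 37 C. Cells are then fixed, nuclei stained with Hoechst, and PNC-positive cells counted.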
# HPGD block – qHTS Assay for Inhibitors of HPGD (15-Hydroxyprostaglandin Dehydrogenase). Potency, µM, usual class: inhibitors. 15-hydroxyprostaglandin dehydrogenase [NAD(+)] (Homo sapiens), P15428. AID 894, 2007. actives 4.3% (n = 150,000). purified HPGD, NADH fluorescence kinetic, PGE2 substrate
#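 20 nM HPGD preincubated 15 min at room temperature with compound in 50 mM Tris-HCl pH 8, 0.01% Tween 20. Started with 1 mM NAD+ and 30 uM prostaglandin E2; NADH fluorescence (360/450 nm) read 5 times over 30-s intervals, last minus first.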
# KinaseGlo FLuc – Counterscreen for Luciferase (Kinase-Glo TM) Inhibition; Luciferin 4-monooxygenase (Photuris pensylvanica), Q27757; Kinase-Glo luciferase, ATP luminescence, 8 min; Potency, µM (doses to about 38.3 µM), usual class: inhibitors; actives 0.28% (n = 200,000); AID 1379, 2008; active = well fitted inhibition curve with a large enough effect; inconclusive = small, poorly fitted or top-dose-only effect; also: nearly all actives have a fitted effect of over 60% in size
#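 Recombinant Kinase-Glo luciferase, 10 uM ATP (linear range), luciferin; imidazole pH 7.2 / KCl / MgCl2 / Tween / BSA buffer; 8 min RT; luminescence.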
# LMNA splice mod – qHTS Assay for Modulators of Lamin A Splicing; HeLa LMNA splicing GFP/RFP minigene ratio, 48 h; Potency, µM (series often up to 46.1 µM), usual class: inhibitors; AID 1487, 2009; actives 0.01% (n = 200,000); active = well fitted inhibition curve with a large enough effect in the signal ratio, with a control signal flat, not every such curve was filed as active; inconclusive = small, poorly fitted or top-dose-only effect, or effect the other way, or a change in a side signal; the % refers to the signal ratio
#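 Read-out is the ratio of GFP to DsRed2 object intensity, acquired by 488 nm laser-scanning cytometry on HeLa lamin A-EGFP minigene reporter cells. Compound incubation 48 hrs at 37 °C in Opti-MEM with 2% FBS; DMSO 0.5% final.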
# ALDH1A1 inh – qHTS Assay for Inhibitors of Aldehyde Dehydrogenase 1 (ALDH1A1); Purified ALDH1A1, NADH fluorescence, propionaldehyde substrate; Potency, µM (highest dose often 75.3 µM), most hits filed as inhibitors; actives 7.3% (n = 220,000)
# Target sequence (P00352 whole entry, looked up): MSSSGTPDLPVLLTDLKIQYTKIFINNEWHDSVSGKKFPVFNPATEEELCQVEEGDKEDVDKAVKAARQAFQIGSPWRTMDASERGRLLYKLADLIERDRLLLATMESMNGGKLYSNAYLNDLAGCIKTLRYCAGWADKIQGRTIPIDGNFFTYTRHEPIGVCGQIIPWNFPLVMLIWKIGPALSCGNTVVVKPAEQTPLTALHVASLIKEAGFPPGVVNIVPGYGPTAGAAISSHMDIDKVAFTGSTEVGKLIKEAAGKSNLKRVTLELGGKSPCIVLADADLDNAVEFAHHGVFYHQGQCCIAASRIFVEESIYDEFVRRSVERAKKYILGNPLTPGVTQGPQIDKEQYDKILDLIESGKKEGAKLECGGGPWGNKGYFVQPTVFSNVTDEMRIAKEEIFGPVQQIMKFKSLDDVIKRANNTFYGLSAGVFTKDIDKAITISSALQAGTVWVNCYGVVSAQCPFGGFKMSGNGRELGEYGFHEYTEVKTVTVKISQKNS
# Numbers stand for hits; – = inactive; ? = inconclusive; · = no result given; [ ] = another dose, or the depositor's remark. In the library only some 10% were active in any assay of this set; here they are far more common. Unless noted, calls follow the shape of the dose curve; as a rule, active = well fitted inhibition curve with a large enough effect (not every such curve was filed as active); inconclusive = small, poorly fitted or top-dose-only effect, or another doubt; inactive = no such curve, though single readings can be large or run the other way.
SMILES,PNC assembly inh,HPGD block,KinaseGlo FLuc,LMNA splice mod,ALDH1A1 inh
Oc1cccc(C=NCc2ccccc2)c1O,–,16µM,–,–,8.9µM
CCOC(=O)CN1C(=O)C(O)=C(C(C)=O)C1c1ccc([N+](=O)[O-])cc1 (stereo not drawn),-111,–,–,–,–
COc1ccc(NC(=O)COC(=O)c2ccc([N+](=O)[O-])o2)cc1Cl,·,·,–,–,22.4µM
CC(C)C(=O)Nc1ccccc1N1CCN(S(C)(=O)=O)CC1,–,–,–,–,–
[N-]=[N+]=NCC1OC(n2cnc3c(=O)[nH]c(N)nc32)C(O)C1O (stereo not drawn),·,–,–,–,–
Cc1ccc(-c2nc3ccccc3s2)cc1NC(=S)NC(=O)c1ccccc1,–,–,–,–,10µM
C=C1SC(=Nc2ccccc2Cl)N(C(=O)c2sc3ccccc3c2Cl)C1(C)C,·,·,·,·,23.8µM
COc1ccc(C2NC(=O)NC(O)(C(F)(F)F)C2C(=O)c2ccccc2)cc1OC (stereo not drawn),–,–,–,–,32µM
O=C(/C=C/c1ccco1)N1CCc2ccccc21,·,·,10µM,–,?
CCOC(=O)c1ccccc1NC(=O)c1ccc(NS(C)(=O)=O)cc1,–,16µM,–,–,?
O=C(c1cnn(C(=O)COc2ccc(Cl)cc2)c1)c1ccccc1O,?,–,–,–,4.47µM
O=C(Nc1cccc(S(=O)(=O)Nc2ccccc2F)c1)c1ccc2ccccc2n1,·,·,–,–,3.2µM
CCOc1ccc(S(=O)(=O)NCCc2csc3nc(-c4cccc(C)c4)nn23)cc1,·,·,·,–,·
CCNC(=O)/C=C/c1ccccc1[N+](=O)[O-],·,·,–,·,–
NC(=O)c1ccc(N=Cc2ccc([N+](=O)[O-])s2)cc1,?,–,–,?,20µM
O=C(NC(=S)N1CCCc2ccccc21)c1ccco1,·,·,–,–,?
CCCN1C/C(=C/c2cccc([N+](=O)[O-])c2)C(=O)/C(=C/c2cccc([N+](=O)[O-])c2)C1,–,–,–,–,20µM
COc1cc(NC(=O)CSc2nc3nc(C)c(Cc4ccccc4Cl)c(C)n3n2)cc(OC)c1,·,·,·,–,·
CC1(C)CC(=O)C2=C(C1)OC(N)=C(C#N)C2C1CC=CCC1 (stereo not drawn),–,–,–,–,7.9µM
COc1c(Cl)cc(C(=O)Nc2ccccc2-c2ccccc2)cc1Cl,–,–,–,–[0.0737 µM],13µM
Cc1cc(C(F)(F)F)n(-c2nc(C(=O)NNS(=O)(=O)c3ccccc3)cs2)n1,?,–,–,–,–
COC(=O)c1ccc(OS(=O)(=O)c2ccc(NC(C)=O)cc2)cc1,–,–,–,?,?
Nc1cnn([C@@H]2O[C@H](CO)[C@@H](O)[C@H]2O)c(=O)n1,·,–,·,·,?
O=C(/C=C/c1ccc(F)cc1)NCCC1=CCCCC1,–,–,–,–[0.0737 µM],–
Nc1ccc(Nc2nc(-c3ccncc3)cs2)cc1,–,–,–,?,22.4µM
SMILES,PNC assembly inh,HPGD block,KinaseGlo FLuc,LMNA splice mod,ALDH1A1 inh
COc1ccc(NC(=O)COC(=O)CCCOc2ccc(Cl)cc2Cl)cc1,?,–,–,–,–
Cc1cc(SCC(=O)O)nc2ccccc12,·,·,–,–,–
Cc1ccc(NC(=O)Cn2cnc3c(oc4nc5c(cc43)COC(C)(C)C5)c2=O)cc1,-84.2,–,–,–,–
CCOc1cc(C(=O)NC(=S)Nc2ccc(Cl)c(C(=O)O)c2)cc(OCC)c1OCC,·,·,·,·,19µM
COc1ccc(-c2cc(C(C)=O)c(C)n2CCC(=O)Nc2ccc(C(F)(F)F)cc2)cc1,·,·,·,–,·
O=C(O)C1CC(=O)N(c2ccc(OCc3ccc(Cl)cc3Cl)cc2)C1 (stereo not drawn),–,14µM,–,–,–
COCCN1CN(S(=O)(=O)c2ccccc2)c2nc3ccccc3nc21,-117,?,–,–,–
COc1ccc(NC(=O)N2CC[C@@]3(CCCN(C(=O)c4cccc(F)c4)C3)C2)cc1,·,–,–,·,17.8µM
CCc1c2c(nc3ccc(OC)cc13)COC2,·,?,–,·,?
COc1ccc(-n2ccnc2SCC(=O)Nc2cccc(OC)c2)cc1,·,·,·,–,·
CCCCCCCCCCOC(=O)c1csc2nnsc12,-100,–,–,–,–
O=C(NCC(c1cccnc1)N1CCN(c2ccccc2F)CC1)C(=O)Nc1ccc(F)cc1F (stereo not drawn),·,·,·,–,·
